Structures are written as SMILES. Unmarked numbers belong to inactive results.

The assay is described as follows: growth of efflux-deficient E. coli DRC39 – strain DRC39, OD650, 48 h, E. coli filamentation inducers, primary screen (AID 1179).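 Further: screen aims at cell division blockers that make cells filament.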 The settings on record: E. coli DRC39 delta-acrAB growth, higher = more signal, called active from +8 up or from −8 down.
Take `CCOC(=O)C[C@H]1[C@H](OC(=O)Cc2ccc3c(c2)OCO3)[C@@H](NC(=O)c2ccc(-c3ccccc3)cc2)c2cc(OCCCO)ccc2N1C(=O)Cc1ccc(OC)cc1`: the z-score is 0.877.

For the compound `C=CCNC(=O)[C@H]1[C@@H]2C(=O)O[C@@H](c3ccccc3)[C@@H](c3ccccc3)N2[C@@H](c2ccc(O)cc2)[C@]12C(=O)N(C(=O)OCCOC)c1ccc(C#CCNC(N)=O)cc12`, the z-score is -0.135.

Regarding `NCCCCCNC(=O)[C@@H]1C[C@@H]2C(=O)NCC(=O)N2[C@@H]1c1ccc(O)cc1`, the z-score was 0.654.

Take `C[N+](C)(C)CCCC[C@@H]1NC(=O)[C@@H]2C[C@H](C(=O)NCCCCCN)[C@H](c3cccc(OCCO)c3)N2C1=O`: the z-score is 0.597.

On to `COc1cc(CO)cc(I)c1O[C@H]1C=C(C(=O)NCCO)C[C@@H](N(CCN2CCOCC2)C(=O)C2CCOC2)[C@@H]1O` (stereo not given in full), for which the z-score is 1.5.

On to `[N-]=[N+]=NCc1ccccc1[C@@H]1OC(c2ccc(OCCCO)cc2)=N[C@]1(Cc1ccccc1N=[N+]=[N-])C(=O)N1CCOCC1`, for which the z-score was -0.265. The figure for `O=C1NCC(=O)N2[C@@H]1C[C@@H](C(=O)O)[C@H]2c1cccc(OCCO)c1` is 0.524. The figure for `COc1ccc([Si](C)(C)[C@H]2[C@H](CCO)O[C@@]3(C(=O)N(Cc4ccc(N5C(=O)COc6ccccc65)cc4)c4ccccc43)[C@@H]2C)cc1` is -0.288.

Regarding `O=C1c2ccccc2[C@@]2(Cc3ccccc3N(CCN3CCOCC3)C2=O)[C@H](c2ccc(CO)cc2)N1Cc1ccccc1`, the z-score was 1.61. The figure for `COc1ccc([Si](C)(C)[C@@H]2[C@@H](CC(=O)N3Cc4ccccc4C[C@H]3CO)O[C@]3(C(=O)N(C)c4c(Br)cc(C)cc43)[C@H]2C)cc1` is 1.01; for `CCOC(=O)C[C@H]1[C@H](OC(=O)Cc2ccc3c(c2)OCO3)[C@@H](NC(=O)c2ccc3ccccc3c2)c2cc(OCCCO)ccc2N1C(=O)c1ccccc1` it is 0.15; for `CN1C(=O)C2C=CC(C(O)c3ccccc3)N(Nc3ccccc3)C2C1=O` (stereo not given) it is -1.29.

On to `CC(C)c1ccc(NN2C(C(O)C(c3ccccc3)c3ccccc3)C=CC3C(=O)N(c4ccccc4)C(=O)C32)cc1` (stereo not given), for which the z-score is -1.47. In the case of `C=C(CCCC)C(=O)CC[C@H](OC(=O)c1cccnc1)c1ccccc1OCCO`, the z-score was -0.0762. As for `CC(C)[C@@H](CO)NC(=O)[C@H]1[C@@H](c2ccccc2)N(c2ccccc2)O[C@@H]1C`, the z-score is 0.506. The figure for `CCOC(=O)[C@H]1CC=C2CC1C(=O)N1CCC[C@@H]1[C@@H]2O[Si](C)(C)C(C)(C)C` (stereo not given in full) is -0.17; for `O=C(O)[C@@]1(CCS(=O)(=O)c2ccccc2)COC(c2ccc(OCCCO)cc2)=N1` it is -0.216. The figure for `CCOC(=O)[C@H]1C/C=C/C[C@H](C(=O)OCC)C(=O)O[C@H]2[C@@H](OC)O[C@H](CO)[C@@H](OC(=O)Nc3ccc(C#N)cc3)[C@@H]2OC1=O` is 1.58; for `COCCOC(=O)N1C(=O)[C@@]2(c3cc(C#CC4=CCCCC4)ccc31)[C@H](C(=O)N1CCc3cc(OC)c(OC)cc3C1)[C@H]1C(=O)O[C@H](c3ccccc3)[C@H](c3ccccc3)N1[C@@H]2c1ccc(OCCO)cc1` it is -0.316; for `C#CCN(CC=C(C)C)[C@H](CO)c1ccccc1` it is -1.3. The figure for `COc1ccc(C(O)C2C=CC3C(=O)N(c4ccccc4)C(=O)C3N2Nc2ccccc2F)cc1OCc1ccccc1` (stereo not given) is 0.226; for `COc1ccc(C(=O)Nc2ccc(CN3C(=O)[C@@]4(O[C@@H](CC(=O)N5CCC[C@H]5CO)[C@H]([Si](C)(C)c5ccc(OC)cc5)[C@H]4C)c4ccccc43)cc2)cc1` it is 1.26; for `CCOC(=O)C=Cc1cc([N+](=O)[O-])ccc1O` it is -1.13. As for `CCOc1cc(C(O)C2C=CC3C(=O)N(c4ccccc4)C(=O)C3N2Nc2ccccc2)ccc1O` (stereo not given), the z-score was -0.649. The figure for `CCOC(=O)C[C@H]1[C@H](OC(=O)c2cc3ccccc3oc2=O)[C@@H](NC(=O)Cc2ccc(OC)cc2)c2cc(OCCCO)ccc2N1C(=O)c1ccccc1` is -0.784; for `O=C(NCc1ccc(F)cc1)[C@H]1C[C@H]2C(=O)N[C@@H](Cc3ccccc3)C(=O)N2[C@H]1c1ccc(O)cc1` it is -0.324; for `O=C(c1ccccc1)N1Cc2ccccc2[C@@H]2OC(c3ccc(OCCCO)cc3)=N[C@]2(Cc2ccccc2)C1=O` it is -0.749. The figure for `COc1ccc(C(=O)Nc2ccc(CN3C(=O)[C@@]4(O[C@@H](CCO)[C@H]([Si](C)(C)c5ccc(OC)cc5)[C@H]4C)c4ccccc43)cc2)cc1` is -0.0036; for `COc1ccc([Si](C)(C)[C@H]2[C@H](CCn3cc([C@H](O)c4ccccc4)nn3)O[C@@]3(C(=O)N(Cc4cccc(N5CCOC5=O)c4)c4ccccc43)[C@@H]2C)cc1` it is 0.0133; for `CCCC=C(CCC)[C@@H](NS(=O)(=O)c1cccs1)c1ccc(C(=O)OC)cc1` it is -0.424.

With `O=C(NCc1ccccc1)[C@@]1(Cc2ccccc2)N=C(c2ccc(OCCCO)cc2)O[C@H]1c1ccccc1`, the z-score was -0.3.

With `COC(=O)c1c(CC[C@@H](CO)NC(=O)N[C@@H](C)Cn2cc(C3(O)CCCCC3)nn2)oc(C(C)=O)c1C(=O)OC`, the z-score was -0.305. Take `O=C1O[C@H](c2ccccc2)[C@H](c2ccccc2)N2[C@H]1[C@@H](C(=O)O)[C@]1(C(=O)Nc3ccc(C#CCCO)cc31)[C@H]2c1ccc(O)cc1`: the z-score was 1.69. As to `CC(C)C[C@H]1NC(=O)[C@@]23C(=O)N[C@@H](Cc4ccccc4)C2[C@H](C)[C@@]2(C)O[C@H]2C3/C=C/C/C=C\CNC(=O)[C@H](Cc2ccccc2)NC1=O` (stereo not given in full), the z-score is 0.199. As for `COc1ccc(C#Cc2ccc3c(c2)[C@]2(C(=O)N3)[C@H](c3ccccc3OCCO)N3[C@H](c4ccccc4)[C@H](c4ccccc4)OC(=O)[C@H]3[C@@H]2C(=O)O)cc1`, the z-score is 0.047.

These data come from PubChem BioAssay.
